# Test results as given in the supplement of paper PMC13094657.
# ± gives the standard deviation of the averaged measurements.
# Columns and labels:
# MDA-MB-231 [1] = assay: cell viability relative to vehicle unstimulated control (fraction); higher = more viable cells; settings: pre-treatment time: 18 h then 24 h IFNg/TNF
# MDA-MB-231 [2] = assay: kynurenine production, fold change vs DMSO IFNg/TNF control; higher = more kynurenine produced (less inhibition); settings: pre-treatment time: 18 h then 24 h IFNg/TNF
# Procedure, shortened: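 After trichloroacetic acid and p-dimethylaminobenzaldehyde treatment, supernatants were read at 492 nm, with 0–100 μM standards. These came from MDA-MB-231 cells (7 × 10^4/well, 96-well plates) pre-treated 18 h with natural products in 0.1% DMSO and then exposed 24 h to IFNγ (1 U/ml) and TNF (6.25 ng/ml) at 37°C. Values for kynurenine production are fold changes over same-plate cytokine-stimulated vehicle wells, averaged over duplicate plates in the first screening round.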
# 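For cell viability relative to vehicle unstimulated control in this document: viability of the cells left after supernatant collection, read with Deep Blue dye added for 4 h, as absorbance at 570 nm minus 600 nm.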
Structure (SMILES),cell viability (MDA-MB-231 [1]),kynurenine production (MDA-MB-231 [2])
CN1[C@@H]2CC[C@H]1C[C@H](O)C2 [Pseudotropine] (compound dose: 10 uM),1.052 ± 0.0024,1.14 ± 0.4
CC(=O)OC[C@]12[C@H](OC(C)=O)[C@H](OC(C)=O)[C@@H]3[C@@H](OC(C)=O)[C@@]14O[C@@]3(C)COC(=O)c1cccnc1CCC(C)C(=O)O[C@@H]([C@H](OC(=O)c1ccco1)[C@@H]2OC(C)=O)[C@]4(C)O (stereo partly specified) [Wilforgine] (compound dose: 10 uM),1.02 ± 0.14,1.04 ± 0.077
C[C@]1(C(=O)O)CCC[C@]2(C)c3cc(O)ccc3CC[C@@H]12 [Podocarpic acid] (compound dose: 10 uM),0.946 ± 0.07,0.852 ± 0.12
CN1[C@@H]2CC(O)C[C@H]1[C@@H]1O[C@@H]12 (stereo partly specified) [Scopine] (compound dose: 10 uM),1,0.798 ± 0.03
CC1=C2[C@H]3OC(=O)[C@@H](C)[C@@H]3CC[C@@]2(C)C=CC1=O [Santonin] (compound dose: 10 uM),0.9716 ± 0.0046,1.02 ± 0.023
CC(C)=CCC[C@H](C(=O)O)[C@H]1CC[C@]2(C)C3=C(CC[C@@]12C)[C@@]1(C)CCC(=O)C(C)(C)[C@H]1CC3 [β-Elemonic acid] (compound dose: 10 uM),1.03 ± 0.034,1.161 ± 0.0012
C=C1CCC2C(/C=C(\C)C(=O)C3(OC(C)=O)CC(C)C(OC(=O)c4ccccc4)C3C1OC(C)=O)C2(C)C (stereo unspecified) [Euphorbia factor L3] (compound dose: 10 uM),1.05 ± 0.019,0.89 ± 0.11
CC(=O)O[C@@H]1[C@H]2[C@@H](OC(=O)Cc3ccccc3)[C@@H](C)C[C@]2(OC(C)=O)C(=O)/C(C)=C/[C@@H]2[C@H](CC[C@]13CO3)C2(C)C [Euphorbia factor L1] (compound dose: 10 uM),1.12,1.07 ± 0.11
